High-throughput results as filed in PubChem BioAssay.
TSHR antag = Antagonists of the Thyroid Stimulating Hormone Receptor: HTS campaign; TSHR-expressing cells, TSH-stimulated cAMP HTRF, 2 h; active compounds read low; activity change, negative = inhibition, % at 11.5 µM; actives 0.2% (n = 330,000);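 active = activity change below a set negative limit, meaning inhibition stronger than a set level, cut at about -70% in these data; inconclusive = activity change between two set negative limits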
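Read-out is FRET at 665 nm (cryptate excitation 337 nm) from a cryptate-tagged anti-cAMP antibody, competed by cell cAMP against cAMP-d2. Compounds are tested on freshly harvested TSHR cells challenged with 4nM TSH (EC80) for 2 hours at 37 deg C.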
RORg inh = qHTS for inhibitors of ROR gamma transcriptional activity; actives 5.4% (n = 310,000); Drosophila S2 Gal4-RORgamma UAS-luciferase reporter, 20 h; Potency, µM (titrated, usually from 53.6 µM), for inactives: top-dose activity change, negative = inhibition, actives largely listed as inhibitors; AID 2551, 2010; Nuclear receptor ROR-gamma (Mus musculus), P51450; also: potency is read from the fitted curve at half-maximal effect; nearly all actives have a fitted effect of over 60% in size
Target sequence (P51450 whole entry, looked up, the tested form may be a part): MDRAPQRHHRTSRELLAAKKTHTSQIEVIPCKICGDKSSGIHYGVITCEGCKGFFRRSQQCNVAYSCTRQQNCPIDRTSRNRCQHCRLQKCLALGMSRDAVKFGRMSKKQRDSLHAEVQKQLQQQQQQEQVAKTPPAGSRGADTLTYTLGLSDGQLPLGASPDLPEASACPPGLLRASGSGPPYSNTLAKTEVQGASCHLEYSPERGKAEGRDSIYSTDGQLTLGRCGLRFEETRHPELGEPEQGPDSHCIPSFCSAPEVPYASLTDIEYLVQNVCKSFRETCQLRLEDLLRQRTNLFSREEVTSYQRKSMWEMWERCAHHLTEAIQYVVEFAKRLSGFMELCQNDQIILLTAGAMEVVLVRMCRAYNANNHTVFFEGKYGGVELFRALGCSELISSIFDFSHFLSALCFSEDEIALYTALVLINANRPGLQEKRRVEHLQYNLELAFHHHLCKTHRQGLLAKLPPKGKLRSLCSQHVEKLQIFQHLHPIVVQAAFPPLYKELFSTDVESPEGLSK
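Drosophila Schneider cells stably carrying a metallothionein-driven Gal4 DBD–ROR gamma fusion and a UAS-Photinus luciferase reporter were exposed to compound for 1 hr, then induced with copper sulfate (700 uM final) for 20 hr at ambient temperature before luminescence reading.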
Gal4-VP16 FLuc = VP16 counterscreen qHTS for inhibitors of ROR gamma transcriptional activity; Potency, µM (top dose mostly 53.6 µM), for inactives: at the top dose activity, negative = inhibition, actives largely listed as inhibitors; Drosophila S2 Gal4-VP16 UAS-luciferase, luminescence, 20 h; actives 3.5% (n = 310,000);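 also: Gal4-VP16 expression switched on by copper sulfate through the metallothionein promoter; potency is read from the fitted curve at half-maximal effect; nearly all actives have a fitted effect of over 50% in size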
B2AR arrestin = qHTS assay of beta-arrestin-biased ligands of beta2-adrenergic receptor | Potency, µM (top dose mostly 46.1 µM), for inactives: at the top dose activation, most hits filed as activators | actives 0.02% (n = 330,000) | AID 492947, 2010 | Beta-2 adrenergic receptor (Homo sapiens), P07550 | beta-arrestin recruitment to beta2AR, cell-based reporter;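 also: potency is read from the fitted curve at half-maximal effect; 0% = DMSO controls and full agonism = EC100 isoproterenol or metaproterenol; nearly all actives have a fitted effect of over 65% in size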
ELG1 DNA repair = qHTS screen for small molecules that inhibit ELG1-dependent DNA repair in human embryonic kidney (HEK293T) cells expressing luciferase-tagged ELG1. HEK293T ELG1-luciferase reporter, luminescence, 16 h; DNA damage induced by 5-fluorouridine. Potency, µM (doses to about 46.1 µM), inactives show top-dose activity change, negative = inhibition, usual class: inhibitors. actives 2.3% (n = 330,000). AID 504467, 2011; also: potency is read from the fitted curve at half-maximal effect; nearly all actives have a fitted effect of over 55% in size
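Luminescence from the luciferase reporter, measured 30 min after ONE-Glo reagent at room temperature, was the read-out. Beforehand, 2,000 cells per well were exposed for 16 hr at 37 °C to 5-fluorouridine together with compound or vehicle.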
* marks the source's active call; other numbers are inactive results; ? = inconclusive; / = not tested or not shown; [ ] = dose if it differs, or a comment. A selection: hits, their analogues and other compounds. The true share with any hit is near 7.5%. Unless noted, calls follow the shape of the dose curve; as a rule, active = well fitted curve in the direction sought with a large enough effect; inconclusive = small, poorly fitted or top-dose-only effect, or another doubt; inactive = no such curve, though single readings can be large; an effect the other way counts as inactive or inconclusive. Unless noted, % is scaled to controls: 0 for no effect and ±100 for the full control effect.

SMILES	TSHR antag	RORg inh	Gal4-VP16 FLuc	B2AR arrestin	ELG1 DNA repair
COc1cc(/C=C/c2ccc3cccc([N+](=O)[O-])c3n2)ccc1OCC(=O)O	-7	9%	-19%	0%	15%
Cc1ccc(NC(=S)NCc2ccc(Cl)cc2)c(OC(F)F)c1	9	6.3µM*	5µM*	0%	-2%
CCN(C(=N)N=C(N)N)c1ccccc1	32	25%	-1%	-1%	4%
CC(=O)Oc1ccc(C(=O)NCCc2ccccc2)cc1	-5	?	?	0%	?
Cc1ccc(NC(=O)c2cc(=O)[nH]c3ccccc23)cc1	-8	-14%	-5%	-1%	2%
Clc1ccccc1Nc1c2c(nc3ncnn13)CCC2	11	10µM*	?	0%	-10%
CN(CC(=O)N1CCN(c2ccccn2)CC1)S(=O)(=O)c1ccc2ccccc2c1	1	1%	1%	0%	10µM*
O=c1cnc2cnc(Oc3cccc(Cl)c3)nc2n1C[C@H]1CCCO1	/	-19%	-8%	/	/
COc1ncc2nc(-c3cc(F)cc(F)c3)c(=O)n(Cc3cccs3)c2n1	/	3%	-5%	/	/
O=c1[nH]c(C2CCN(S(=O)(=O)c3ccc(S(=O)(=O)NC4CC4)cc3)CC2)nc2c1nnn2Cc1cccc(F)c1	-3	41%	-2%	-1%	13µM*
Cc1ccc(-c2c(C(=O)N/N=C/c3cccs3)nnn2-c2nonc2N)cc1	7	7.1µM*	5.6µM*	0%	0%
C[C@H](O)[C@@H]1C(=O)N2C(C(=O)O)=C(SCCN=CN)C[C@@H]12	/	4%[2.98 µM]	8%[17 µM]	/	/
CCNc1nc(=S)nc(NCc2ccccc2)[nH]1	2	3.2µM*	7.1µM*	0%	19%
CC(C)OCCCNC(=O)c1c(N)n(/N=C/c2cccs2)c2nc3ccccc3nc12	-2	-18%	-7%	0%	-16%
Cc1cc(C)c2nc(N3CCC(C(=O)N4CCN(C(=O)c5ccco5)CC4)CC3)sc2c1	-16	4%	2%	0%	16µM*
CCn1nc(NC(=O)c2ccccn2)c2cc3cc(C)ccc3nc21	-21	5µM*	7.1µM*	1%	?
Cc1ccc(C)c(NC(=O)C(=O)NCCc2c[nH]c3ccccc23)c1	3	?	-15%	0%	-24%
Cn1ccnc1SCC(=O)n1c2c(c3ccccc31)CCCC2	-3	14µM*	-30%	-2%	-2%
CSc1cccc(NC(=O)c2[nH]c(C)c(C(C)=O)c2C)c1	-1	-9%	-17%	0%	?
COc1ccc(CNC(=O)Cc2csc(Nc3nc(=S)[nH]c4ccccc34)n2)cc1	-10	1.8µM*	13µM*	0%	-5%
CO[C@H]1COC(=O)[C@H](C)COC(=O)C/C=C\[C@@H](C)[C@H](OC)COC(=O)C/C=C\[C@@H]1C	/	6%[10 µM]	-8%[10 µM]	/	/
O=C(/C=C/c1cccc2ccccc12)c1ccncc1	-15	-88%	8.9µM*	0%	26%
Cc1ccc(S(=O)(=O)N2CCCCC2)cc1NC(=O)CNCc1ccco1	38	6%	0%	-1%	-7%
FC(F)(F)c1cnc(N2CCCN(C(=S)Nc3ccccc3)CC2)c(Cl)c1	-8	7.9µM*	?	-1%	1%
COC(=O)CCC(=O)NC(=S)Nc1cc(Cl)ccc1Cl	2	10µM*	?	-1%	3%
SMILES	TSHR antag	RORg inh	Gal4-VP16 FLuc	B2AR arrestin	ELG1 DNA repair
Cc1ccc(S(=O)(=O)CNC(=S)c2ccc3ccccc3c2)cc1	-10	11µM*	?	?	9%
CCNC(=O)CCC(N)C(=O)O (stereo not given)	/	1%	2%	/	/
Cc1cc(/C=C2\SC(=S)NC2=O)c(C)n1-c1ccccc1	-21	10µM*	?	-1%	?
Cc1cc2nc(N3C(=O)CNC3=S)sc2cc1C	1	1µM*	3.2µM*	0%	?
Cc1nc([N+](=O)[O-])cn1CC(=O)c1ccc(Cl)cc1	1	-3%	-7%	0%	-5%
Cc1cc(O)c(C)c(O)c1/C=N/NC(=O)c1cccnc1	-12	7.9µM*	7.9µM*	0%	?
COc1ccc(/C=N/n2c(COc3ccccc3)n[nH]c2=S)cc1OC	-10	5µM*	-3%	0%	5%
Cc1cc2ccccn2c1C(=O)c1ccc(Cl)cc1	7	?	16µM*	4%	?
Cc1nnc(NC(=O)c2ccc(S(=O)(=O)N3CCCCCC3)cc2)o1	5	0.71µM*	1.3µM*	0%	-11%
O=C(Cc1ccccc1)NCCC1=CCCCC1	4	18%	-6%	0%	?
COCCNC(=S)N/N=C/c1ccc2c(c1)OCCO2	2	10µM*	?	0%	13%
CCN1CCN(c2nnc(-c3ccccc3)c3ccccc23)CC1	1	-20%	0%	0%	-9%
C/C(=N\OCc1nc2ccccc2c(=O)n1/N=C/c1cc([N+](=O)[O-])ccc1O)c1ccccc1	-16	10µM*	?	-1%	?
Cc1cccc(CC(=O)Nc2sc(C(C)C)cc2C(=O)N2CCOCC2)c1	-8	?	1%	0%	-15%
COc1ccc(/C=N/NC(=S)Nc2cccc(C(=O)O)c2)cc1	16	3.5µM*	11µM*	0%	?
CN1CCN(c2ncc3ncc(=O)n(CCc4ccccc4)c3n2)CC1	/	-21%	-3%	/	/
O=C1c2ccc3c4c(ccc(c24)C(=O)N1c1cccc(O)c1)CC3	-7	3%	-3%	0%	13%
CC1CCCCN1C(=O)c1ccc(OC2CCN(S(=O)(=O)N(C)C)CC2)cc1 (stereo not given)	-4	?	-2%	0%	9.2µM*
O=C(Nc1cccc(-c2nc3ccccc3o2)c1)c1ccc(N2C(=O)C3C4C=CC(C4)C3C2=O)cc1 (stereo not given)	-15	30%	-4%	0%	16µM*
Cc1ccc(NC(=O)C2=C(O)c3sccc3N(C)S2(=O)=O)cc1	-1	29%	-8%	0%	?
NNC(=O)c1ccc(-c2cccc([N+](=O)[O-])c2)o1	-12	5%	15%	0%	1%
COc1ccc2[nH]cc(CCNc3nc(-c4cccc(C#N)c4)nc4ccccc34)c2c1	/	?	-15%	/	/
NC(CSCC(=O)O)C(=O)O (stereo not given)	/	7%	-4%	/	/
